Laboratory results taken from PubChem BioAssay AID1851 (National Center for Advancing Translational Sciences (NCATS), 2009).
Hit rate of the full screen: of about 16,000 compounds, about 4,000 (25%) were called active. About 26% were inconclusive and are not listed. Calls come from the whole dose curve; as a rule, active = well fitted curve in the direction sought with a large enough effect; inconclusive = small, poorly fitted or top-dose-only effect, or effect the other way; inactive = no such curve, though single readings can be large or run the other way. The list is a sample of the results. Peptide text beside a SMILES is read from it. * marks the point of attachment. Cbz = O=C(OCc1ccccc1)*

The molecules below were run against Cytochrome P450 2C9 (Homo sapiens) (UniProt P11712) (assay: Cytochrome panel assay with activity outcomes). Conditions: recombinant CYP, pro-luciferin dealkylation, luminescence, p450-cyp2c9; series mostly up to 57.1 µM.
Sequence of Cytochrome P450 2C9 (Homo sapiens) (P11712 whole entry, looked up): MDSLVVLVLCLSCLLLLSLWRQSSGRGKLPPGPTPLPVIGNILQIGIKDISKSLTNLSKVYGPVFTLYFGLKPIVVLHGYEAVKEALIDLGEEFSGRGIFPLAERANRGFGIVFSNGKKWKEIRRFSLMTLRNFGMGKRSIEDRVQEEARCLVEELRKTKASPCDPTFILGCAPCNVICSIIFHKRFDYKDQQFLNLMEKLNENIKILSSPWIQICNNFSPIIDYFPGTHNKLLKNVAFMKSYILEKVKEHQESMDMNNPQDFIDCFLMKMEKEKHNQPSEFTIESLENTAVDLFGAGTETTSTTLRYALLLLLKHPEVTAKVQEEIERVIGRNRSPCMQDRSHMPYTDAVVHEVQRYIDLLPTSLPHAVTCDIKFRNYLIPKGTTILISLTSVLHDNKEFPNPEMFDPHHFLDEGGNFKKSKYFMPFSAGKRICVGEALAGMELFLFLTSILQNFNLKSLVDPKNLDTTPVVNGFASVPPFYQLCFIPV
% is set by controls: 0 for no effect and ±100 for the full control effect.

Structure (SMILES) | AC50 | activity, negative = inhibition
O=C(O)Cn1ccnc1[N+](=O)[O-] |  | 9.22% [at 11.4 µM] (inactive)
COc1ccc(Br)c2c1C[C@H](C(=O)O)CC2 |  | -27.4% [at 11.4 µM] (inactive)
CS(=O)(=O)N1CCC2(CCCN(c3ncccn3)C2)CC1 | inactive | 
Cc1ccc(-c2ccc(/C=N/NC(=S)Nc3ccccc3)o2)cc1[N+](=O)[O-] | 3.98 µM (active) | 
COc1ccccc1CN1CCCC2(CCN(C(=O)c3cnccn3)CC2)C1 | inactive | 
CC(=O)NCCC(=O)Nc1sc2c(c1-c1nc3ccccc3[nH]1)CCCC2 | 11.2 µM (active) | 
c1cncc(-c2nc(N3CCNCC3)c3ccccc3n2)c1 |  | -1.35% [at 2.29 µM] (inactive)
NC1(C(=O)O)C[C@@H](C(=O)O)[C@H](C(=O)O)C1 | inactive | 
O=S(=O)(/N=C(/Nc1ccccn1)c1ccccc1)c1ccccc1 | inactive | 
CN1CCN(CCc2ccc(Cl)c(Cl)c2)CC1 | inactive | 
CCN(CC)c1ccc(NC(=O)CN2CCN(c3ccccc3F)CC2)cc1 | 11.2 µM (active) | 
COc1cccc(C(C#N)N2N=C(C)CC2(C)C)c1O (centres undefined) | inactive | 
CC(C)Oc1ccc(CSC(=N)N)cc1 | inactive | 
Fc1ccc2c(c1)C(c1ccncc1)=NNC(c1ccc(Cl)cc1)=N2 | 0.282 µM (active) | 
COc1ccc(Nc2nnc(-c3ccc(N4CCOCC4)c([N+](=O)[O-])c3)c3ccccc23)cc1 | 3.16 µM (active) | 
O=c1[nH]c2[nH]c(=S)[nH]c(=S)c2[nH]1 | 1.26 µM (active) | 
CC(C)(Sc1ccc(CCN(CCCCC2CCCCC2)C(=O)NC2CCCCC2)cc1)C(=O)O | inactive | 
CCCS(=O)(=O)N1CCCC(C(=O)NCCN(C)Cc2ccccc2)C1 (centres undefined) | inactive | 
COc1ccccc1CN1CC2(CCN(C(=O)c3cnccn3)CC2)C1 | inactive | 
ClC(Cl)(Cl)C(N1CCN(c2ccccc2)CC1)N1CCN(c2ccccc2)CC1 |  | 18.4% [at 11.4 µM] (inactive)
CCCC(=O)NC(Nc1ccccc1F)C(Cl)(Cl)Cl (centres undefined) | 8.91 µM (active) | 
COc1ccc(Cc2ccccc2C(=O)O)c2ccccc12 | 3.98 µM (active) | 
O=C1c2ccccc2S(=O)(=O)N1CCCCN1CCN(c2ncccn2)CC1 | inactive | 

Structure (SMILES) | AC50 | activity, negative = inhibition
O[C@H](C[C@@H]1CCCCN1)c1ccc2c(c1)oc1ccccc12 |  | -4.01% [at 11.4 µM] (inactive)
CC(=C/c1ccccc1)/C=N/n1cnnc1 | 3.98 µM (active) | 
CN1CCN(CC(=O)N2c3ccccc3C(=O)Nc3cccnc32)CC1 | inactive | 
O=C(c1cc(C(F)(F)F)cc(C(F)(F)F)c1)N1CCC[C@@]2(CCN(c3ccccc3)C2)C1 | inactive | 
COc1cccc(Cn2c(=O)c(-c3ccccc3)nc3cnc(OC)nc32)c1 | 12.6 µM (active) | 
Cc1ccc(OCC(=O)N2CCN(c3ccc([N+](=O)[O-])c(N4CCOCC4)c3)CC2)cc1 | 7.94 µM (active) | 
Cc1ncsc1C(=O)N1N=C2/C(=C/c3ccccc3)CCCC2C1c1ccccc1 (centres undefined) | 2.82 µM (active) | 
COCCNc1ccnc(-c2c(C)noc2C)n1 |  | 17.7% [at 2.29 µM] (inactive)
CCCCSc1ccc2nc(-c3ccc(C#N)cc3)cn2c1 | 3.55 µM (active) | 
CCCCOc1cc(C(=O)NCCN(CC)CC)c2ccccc2n1 | inactive | 
O=C(C1CCC(=O)N1Cc1ccccc1Cl)N1CCN(c2cccc(Cl)c2)CC1 (centres undefined) | 15.8 µM (active) | 
COc1ccc(C(=O)NNC(=O)Cc2ccc(-c3ccccc3)cc2)cc1OC | inactive | 
CCn1c(-c2ccc3ncccc3c2)n[nH]c1=S | inactive | 
O=S(=O)(O)CCCc1cccc2ccccc12 |  | -3.26% [at 11.4 µM] (inactive)
Cc1sc(NC(=O)C2C3CCC(O3)C2C(=O)O)c(C(=O)OC(C)C)c1-c1ccc(Cl)cc1 (centres undefined) | 14.1 µM (active) | 
CS(=O)(=O)Nc1cccc(-c2ccc3ncnc(NC4CCNCC4)c3c2)c1 |  | -5.87% [at 2.29 µM] (inactive)
CC(=O)Nc1ccc(NC(=O)CSc2nnc(-c3ccccc3)n2Cc2ccc3c(c2)OCO3)cc1 | 11.2 µM (active) | 
CCN(CC)CCOC(=O)C1(C2CCCCC2)CCCCC1 |  | -17.7% [at 25.6 µM] (inactive)
Cc1ccc(C(C(=O)NC2CCCCC2)N(CC2CCCO2)C(=O)CNC(=O)c2cccs2)cc1 (centres undefined) | inactive | 
O=C(c1csnn1)N1CCC[C@@]2(CCN(Cc3nccs3)C2)C1 | inactive | 
O=C(O)CCc1nc(-c2ccccc2-n2cccc2)no1 |  | -3.02% [at 11.4 µM] (inactive)
Cc1c(Cl)cccc1NC(=O)CC1NCCNC1=O (centres undefined) | inactive | 
O=c1[nH]c(SCc2c(Cl)c(Cl)c(Cl)c(Cl)c2Cl)nc(=S)[nH]1 | 1.26 µM (active) | 

Structure (SMILES) | AC50 | activity, negative = inhibition
CC(C)(C)c1ccc(C(=O)Nc2ccc(NC(=O)c3ccco3)cc2)cc1 | 8.91 µM (active) | 
COc1ccc(-c2noc(N(C)CC(=O)Nc3cccc(C(F)(F)F)c3)n2)cc1 | 5.01 µM (active) | 
CN(C(=O)c1cnc(N2CCN(c3ncccn3)CC2)c2ccccc12)c1ccc(Cl)cc1 | 5.01 µM (active) | 
O=C(NCc1ccccc1)c1ccc2c(c1)C(=O)N(CC1CCCO1)C2=O (centres undefined) | inactive | 
COC(=O)CCC(NC(=O)OCc1ccccc1)C(=O)NC(CC(C)C)C(=O)OC (centres undefined) (Cbz-Glu(OMe)-Leu-OMe; configuration not given here) | 0.355 µM (active) | 
COc1ccc(-n2c(=O)c(-c3ccc(F)cc3)nc3cncnc32)cc1 | inactive | 
CC(C)OC(=O)c1cc2c(ccn2C)n1CC(=O)N1CCC(Cc2ccccc2)CC1 | 14.1 µM (active) | 
COc1cc(CNCc2cccs2)ccc1OCC(=O)NC(C)(C)C | inactive | 
COC(=O)C(CC(C)C)NC(=O)C(N)Cc1ccccc1 (stereo not drawn) (H-Phe-Leu-OMe; configuration not given here) | inactive | 
CCCC[C@H](CC)CN1CN(C[C@@H](CC)CCCC)CC(C)(N)C1 | inactive | 
CNc1ccnc(-c2ccccc2C)n1 |  | 24.5% [at 2.29 µM] (inactive)
O=C(O)/C=C\C(=O)Nc1ccccn1 |  | 25.1% [at 11.4 µM] (inactive)
CC(C)SC(=N)N | inactive | 
CCCC(=O)Nc1ccc2nc(SCC(=O)Nc3ccc(N4CCOCC4)c(Cl)c3)sc2c1 | 2.24 µM (active) | 
Cc1ccc(C(=O)c2ccc(CC(=O)O)n2C)cc1 | inactive | 
O=C(N/N=C/c1cccc(OCc2ccccc2)c1)c1cccs1 | 2.51 µM (active) | 
CN(C)CCCNc1c(C(=O)O)cnc2c1cnn2C | inactive | 
CCOC(=O)N1CCN(c2nc(-c3cccs3)cc(C(F)(F)F)n2)CC1 | 1.58 µM (active) | 
C/C(=N\NC(=S)Nc1ccc(F)cc1)C1CC1 | inactive | 
O=C(Cc1ccccc1)NC(NC(=S)Nc1cc(Cl)ccc1Cl)C(Cl)(Cl)Cl (centres undefined) | 0.562 µM (active) | 
Cc1ccc(C(=O)NCCNC(=O)CN2CCOCC2)cc1 | inactive | 
CN1CCN(CCCBr)CC1 |  | 18% [at 11.4 µM] (inactive)
Cc1ccc(-n2c(C)cc(/C=C(\C#N)C(=O)NCC3CCCO3)c2C)cc1 (centres undefined) | 17.8 µM (active) | 

Structure (SMILES) | AC50 | activity, negative = inhibition
N=C(N)SCCc1ccc(CCSC(=N)N)cc1 | inactive | 
C#CCN1C(C)=C(C(=O)OC)[C@@H](c2cccc([N+](=O)[O-])c2)C(C(=O)OCC)=C1C | 0.316 µM (active) | 
COc1ccc(/C=N/NC(=O)C2CCN(c3ncc(C(F)(F)F)cc3Cl)CC2)cc1 | inactive | 
Cc1nc2ccc3nc(NC(=O)c4ccc(S(=O)(=O)N5CCOCC5)cc4)sc3c2s1 | inactive | 
CCn1c2ccccc2c2cc(N=C3SC(CC(=O)Nc4ccccc4OC)C(=O)N3C)ccc21 (centres undefined) | 0.891 µM (active) | 
Cc1cc(C(C)(C)C)c(O)c(C)c1CC1=NCCN1 | inactive | 
Nn1nnc2ccccc21 | inactive | 
NC(=O)OC[C@H](O)COc1ccc(Cl)cc1 | inactive | 
O=C(NCC1CCCO1)c1ccc2c(=O)n(Cc3ccco3)c(SCC(=O)N3CCCC3)nc2c1 (centres undefined) | 2.24 µM (active) | 
O=c1c(-c2cc(F)cc(F)c2)nc2cnc(N3CCOCC3)nc2n1C1CC1 | inactive | 
CC(=O)O[C@]12CC[N@+]3(C)CCCC[C@@H]3[C-]1Nc1ccccc12 |  | 2.24% [at 11.4 µM] (inactive)
Cc1nn(CC(=O)NCc2ccccc2)c(C)c1[N+](=O)[O-] | inactive | 
Cc1cccc(CNc2cc(-c3cccc(C#N)c3)ncn2)c1 |  | 3.34% [at 2.29 µM] (inactive)
Cc1nc2c(O)cccc2c(=O)[nH]1 | 3.98 µM (active) | 
COc1cc2ccc(=O)oc2cc1O |  | -27.8% [at 25.6 µM] (inactive)
c1ccc(CNc2ncnc3ccc(-c4cccnc4)cc23)cc1 |  | 8.31% [at 2.29 µM] (inactive)
C[C@@H]1C[C@H]2[C@H]3C[C@@H](F)C4=CC(=O)C=C[C@]4(C)[C@@]3(Cl)[C@@H](O)C[C@@]2(C)[C@@H]1C(=O)COC(=O)C(C)(C)C |  | 6.05% [at 25.6 µM] (inactive)
CC(=O)Nc1sc2c(c1CN1CCN(C)CC1)CCCC2 | inactive | 
COc1ccc(CCn2c(C)cc(C(=O)CSc3nc(N)cc(=O)[nH]3)c2C)cc1 | 8.91 µM (active) | 
CCOc1ccccc1Nc1nc(-c2sc(NC(=O)c3ccccc3)nc2C)cs1 | 2.51 µM (active) | 
